Screens deposited in PubChem by several laboratories.
An excerpt weighted towards active compounds, which were near 4.7% of everything screened.
rCAG binder – molecules binding r(CAG) RNA repeats | r(CAG) RNA repeat, TO-PRO-1 dye displacement fluorescence | inhibition, % at 3 µM | actives 1.3% (n = 370,000);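 active means inhibition above the plate cutoff, the mean of all test compounds on that plate plus 3 SD, cut at about 35% in these data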;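 further: 0% = DMSO alone and 100% = 100 µM mitoxantrone as full dye displacement; higher means more dye released from RNA so lower well fluorescence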
ADAM10 inh – inhibitors of human ADAM10; O14672; recombinant ADAM10, EDANS/DABCYL FRET peptide cleavage, 3 h; inhibition, % at 7 µM; actives 0.62% (n = 370,000); AID 720582;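 active means inhibition above a per-campaign cutoff equal to the mean of compounds falling between control-based bounds plus 3 SD, cut at about 20% in these data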;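 further: 0% = DMSO wells while the 100% control is not disclosed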
proKLK7 act – proKLK7 (human) activation, primary screen | P49862 | purified proKLK7, EDANS-DABCYL substrate fluorescence; 100% is mature enzyme control, 0% vehicle | activation, % at 7 µM | actives 0.9% (n = 370,000) | AID 652039;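 active means activation above the mean of all tested compounds plus 3 SD, computed per campaign excluding outliers beyond control limits, cut at about 13% in these data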
MPTP block – permeability transition pore inhibition | AID 602449 | isolated mouse mitochondria, Ca2+ swelling absorbance, 30 min | inhibition, % at 10 µM | actives 1.4% (n = 360,000);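 active means inhibition of 50% or more, scaled per plate between neutral and stimulator controls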;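 further: 0% = DMSO wells given calcium and 100% = 1 mM EGTA wells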
DSG3 Ab inh – human desmoglein-3 autoantibody binding inhibition; P32926; AID 588358; DSG3-coupled beads, scFv-anti-DSG3-GFP binding, flow cytometry; active compounds read low; actives 0.48% (n = 310,000); binding (percent of control), % at 10 µM;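 active means binding more than 3 SD below its plate's average and above zero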;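 further: hits lower antibody fragment binding to DSG3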
ADAM17 inh – ADAM17 inhibition, QFRET primary screen; P78536; recombinant ADAM17, EDANS/DABCYL FRET peptide cleavage; inhibition, % at 6.95 µM; actives 0.83% (n = 370,000);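 active means inhibition above the mean of compounds lying between control limits plus 3 SD, set per campaign, cut at about 8.5% in these data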;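 further: 0% = DMSO-only wells as the low control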
rCAG binder conf – r(CAG) RNA repeat binding, confirmation. inhibition, % at 3 µM. TO-PRO-1 dye displacement fluorescence. shares compounds with rCAG binder. actives 70% (n = 4,300);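 active means inhibition above a per-plate cutoff, the mean inhibition of sample wells plus 3 SD, cut at about 35% in these data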;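 further: loss of TO-PRO-1 fluorescence as compound displaces dye from 1x1 AA loop RNA; 0% = DMSO only wells and 100% = 100 µM mitoxantrone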
dCAG dye counter – DNA CAG dye complex inhibition counter-screen. shares compounds with rCAG binder. d(CAG) DNA oligo TO-PRO-1 dye displacement, fluorescence. inhibition, % at 3 µM. actives 94% (n = 4,300);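 active means inhibition above its plate's cutoff, the mean test-well inhibition plus 3 SD, cut at about 4.8% in these data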;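 further: 0% = DNA dye mix with DMSO and 100% = 100 µM mitoxantrone; hits displace the dye from DNA and so lower well fluorescence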
Numbers without * were called inactive; i = inactive; x = no result shown.

SMILES	rCAG binder	ADAM10 inh	proKLK7 act	MPTP block	DSG3 Ab inh	ADAM17 inh	rCAG binder conf	dCAG dye counter
COc1cccc(Oc2cn[nH]c2-c2ccc(OC)cc2O)c1	4	19	0	10	100	7	x	x
Cc1ccc(OCCSc2nc3ccccc3n2CC(=O)O)c(C(C)C)c1	38*	2	0	1	99	-5	41*	9.8*
Clc1ccccc1C1Nc2cccc3cccc(c23)N1	15	9	-1	3	119	2	x	x
O=C(O)c1[nH]c2ccccc2c1C(c1ccccc1)c1c(C(=O)O)[nH]c2ccccc12	70*	-5	0	7	96	-1	47*	15*
O=C(Nc1nc2ccc(SC(F)F)cc2s1)c1ccc(NS(=O)(=O)c2ccc(F)c(F)c2)cc1	62*	-147	-4	19	107	-42	84*	66*
O=C(COc1ccc2c(-c3ccccc3)cc(=O)oc2c1)N[C@@H](Cc1c[nH]c2ccc(O)cc12)C(=O)O	37*	-5	1	0	95	-1	39*	13*
COc1ccccc1Nc1nc2ccccc2n2cnnc12	77*	3	1	0	103	-1	7	1
O=C(O)c1ccc(N/N=C/c2ccc(-c3cc(Cl)ccc3Cl)o2)cc1	45*	-31	0	6	105	-9	51*	18*
COc1ccccc1N1CCN(C(=O)c2ccc(Cn3c(=O)[nH]c4ccsc4c3=O)cc2)CC1	-4	4	1	0	97	-1	x	x
COc1cc(C(c2c(C(=O)O)[nH]c3ccccc23)c2c(C(=O)O)[nH]c3ccccc23)ccc1OCc1ccccc1	94*	7	0	-2	105	2	90*	68*
O=C(NNc1nccc(C(F)(F)F)n1)Nc1cccc(Cl)c1	x	x	x	0	111	x	x	x
CCNc1ccc(S(=O)(=O)N(C)C)cc1NCC(=O)Nc1ccccc1F	-2	8	0	15	102	-2	x	x
O=C(NCC(c1cccs1)N1CCOCC1)c1ccccc1NS(=O)(=O)c1cc([N+](=O)[O-])ccc1Cl (centres undefined)	42*	0	0	30	105	-3	40*	11*
Cc1noc(NS(=O)(=O)c2ccc(NC(=O)c3nn(-c4ccccc4)ccc3=O)cc2)c1C	35*	5	0	-1	101	-1	21	5.7*
O=C(NCC(c1cccs1)N1CCOCC1)c1ccccc1NS(=O)(=O)c1cccc([N+](=O)[O-])c1 (centres undefined)	48*	-1	0	27	98	-2	40*	11*
Cc1ccc(NC(=O)CSc2sc3c(O)cc(=O)[nH]c3c2C#N)c(F)c1	45*	-4	-1	-2	100	-3	26	11*
O=C1c2ccccc2-c2n[nH]c(=O)c3ccc(N4CCCCC4)c1c23	37*	-9	1	1	100	-5	13	6.8*
Cc1ccc(/C=N/NC(=O)c2cccc(S(=O)(=O)Nc3ccccc3Cl)c2)o1	18	3	1	-2	95	-4	x	x
CCOc1c(OC(C)=O)ccc(/C=C/c2ccc3cccc(OC(C)=O)c3n2)c1[N+](=O)[O-]	x	x	x	21	108	x	x	x
CCOC(=O)c1ccc(NC(=S)NNC(=O)c2cc(-c3cccnc3)nc3ccccc23)cc1	78*	-9	1	12	111	4	80*	37*
O=C(OCn1nnc2ccccc2c1=O)c1ccc(S(=O)(=O)N2CCOCC2)cc1	x	x	x	1	x	x	x	x
Cc1cc(Nc2ccc(Br)cc2)nc(-c2ccccc2O)n1	38*	5	6	4	118	0	16	4
COc1ccc(NC(=O)Nc2nnc(-c3ccncc3)s2)cc1	42*	-2	0	16	106	-3	18	8.9*
COc1cccc(C(=O)NCCCNc2nc3cc(C)cc(C)c3cc2C#N)c1	2	-89	-1	-1	103	-26	x	x
[N-]=[N+]=NC(c1ccccc1)c1nc2ccccc2[nH]c1=O (centres undefined)	44*	-121	3	0	104	-53	4	3
SMILES	rCAG binder	ADAM10 inh	proKLK7 act	MPTP block	DSG3 Ab inh	ADAM17 inh	rCAG binder conf	dCAG dye counter
O=C1C(NC(=O)N2c3ccccc3C=Cc3ccccc32)CCCCN1Cc1cccc(Cl)c1 (centres undefined)	9	9	0	x	x	6	x	x
O=C1CC(c2ccccc2)=NN1c1ccccc1	53*	-10	0	7	88	3	7	4.8*
CC(c1ccco1)N(C(=O)c1ccccc1NS(=O)(=O)c1ccc(Cl)cc1)c1ccccn1 (centres undefined)	24	-11	1	23	96	-2	x	x
CCOc1ccccc1C(=O)NCC(=O)NCCSc1ccc(Br)cc1	-6	-7	1	1	100	-10	x	x
CCOC(=O)C1=C(O)/C(=C/c2ccc(OCC(=O)O)c(OCC)c2)SC1=Nc1ccc(C)cc1	45*	0	-1	0	92	-3	68*	25*
O=C(C=C(O)c1ccc(Cl)cc1)C(=O)NNC(=O)C(O)(c1ccccc1)c1ccccc1	71*	15	0	-2	84	8	36*	12*
CC(=O)c1cc(-c2ccc(S(C)(=O)=O)cc2)c(=O)n2c1CCC2	0	i	1	x	x	-153	x	x
CC(C)Oc1ccccc1OC1(C)CCN(Cc2ccc(OC(F)(F)F)cc2)C1 (centres undefined)	-3	-6	0	1	x	-6	x	x
S=c1[nH]nc(COc2ccccc2)n1/N=C/c1cccc(Br)c1	42*	0	0	1	90	-1	44*	14*
O=C(Nc1n[nH]c(=S)s1)c1ccc2ccccc2c1	9	14	-1	-2	99	4	x	x
COc1ccc(Nc2nnc(-c3ccc4c(c3)OCO4)o2)cc1	5	-4	0	x	x	-5	x	x
COc1ccc(NS(=O)(=O)c2cccc(NC(=O)NCCCl)c2)cc1	6	4	0	8	114	2	x	x
CS(=O)(=O)Nc1ccccc1C(=O)NCCSc1ccc(Cl)cc1	9	-107	-4	2	123	-52	x	x
CCCCN1CC(C(=O)NCc2ccc(C)cc2)CC1=O (centres undefined)	46*	0	0	0	106	-3	0	-1
O=C(N[C@H](C(=O)N1CCC[C@H]1C(=O)NCc1ccccc1)C1CCCCC1)c1ccc(Cl)cc1Cl	0	7	0	x	x	0	x	x
